Hit rate of the full screen: of about 96,000 compounds, about 80 (0.08%) were called active. The rule behind the calls is not given here. The list is a sample of the results. Results with a measured potency or affinity are listed apart.
Biological target: Alkaline phosphatase, placental type (Homo sapiens) (UniProt P05187)
Experiment: inhibition of human placental alkaline phosphatase – biochemical, luminescence, HTS (AID 690)
Conditions: purified PLAP, luminescent substrate; at 20 µM; hits give high values

Alkaline phosphatase, placental type (Homo sapiens), sequence (P05187 whole entry, looked up): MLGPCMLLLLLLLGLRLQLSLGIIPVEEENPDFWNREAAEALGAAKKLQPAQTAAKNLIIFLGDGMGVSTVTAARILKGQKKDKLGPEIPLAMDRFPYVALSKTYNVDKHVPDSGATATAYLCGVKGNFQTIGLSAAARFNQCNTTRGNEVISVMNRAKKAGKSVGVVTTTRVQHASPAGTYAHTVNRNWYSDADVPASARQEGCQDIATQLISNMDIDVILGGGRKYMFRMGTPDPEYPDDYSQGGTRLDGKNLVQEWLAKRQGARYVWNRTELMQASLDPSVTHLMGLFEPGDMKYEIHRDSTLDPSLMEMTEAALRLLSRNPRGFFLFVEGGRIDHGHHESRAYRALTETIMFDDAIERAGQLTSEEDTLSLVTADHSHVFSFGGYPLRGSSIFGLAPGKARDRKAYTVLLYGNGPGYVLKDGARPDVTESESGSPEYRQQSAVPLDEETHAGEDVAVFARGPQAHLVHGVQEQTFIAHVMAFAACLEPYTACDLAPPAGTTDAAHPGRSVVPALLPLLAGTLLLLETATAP

inhibition, inactive:
CCOc1ccc(NC(N)=O)cc1OCC 13.6%, O=P(O)(O)c1ccccc1OCCOCCOc1ccccc1P(=O)(O)O 17.4%, O=P(O)(O)c1ccccc1OCCCCCOc1ccccc1P(=O)(O)O 21.2%, CSC1=C(C#N)C(c2ccccc2C)C(C#N)=C(N)N1 (stereo not drawn) 17.9%, O=C(NC(Cc1ccc(F)cc1)C(=O)O)c1ccccc1 (stereo not drawn) -2.2%, Cc1cc(C)n2nc(SCc3nnc(SCc4ccccc4)s3)nc2n1 -20.5%, COC(=O)c1cc(NC(=O)C2COc3ccccc3O2)ccc1Cl (stereo not drawn) 28.8%, Cc1c(NC(=O)C(C)OC(=O)CNC(=O)c2ccccc2)c(=O)n(-c2ccccc2)n1C (stereo not drawn) 5.2%, O=C(CSc1n[nH]c(-c2ccncc2)n1)c1ccccc1 7.6%, Cc1ccc(C(=O)CSc2nc3ccccc3c(=O)[nH]2)cc1 -27.5%, O=C(CSc1n[nH]c(-c2ccccc2)n1)c1ccccc1 -11.7%, CC(C)(C)c1ccc(C(=O)CSc2nc3ccccc3c(=O)[nH]2)cc1 -9.7%, COc1ccc(Cn2c(CCC(=O)Nc3ccc(CC#N)cc3)nc3cccnc32)cc1 11.1%, O=C(C[n+]1ccc(C(=O)N/N=C/c2ccc(OCc3ccccc3)cc2)cc1)c1ccccc1 41.8%, O=C(C[n+]1ccc(C(=O)N/N=C/c2ccc(O)cc2)cc1)c1ccccc1 23.2%, CC(=O)NC1C(=O)N=C(SCC(=O)NC(C)c2ccccc2)NC1=O (stereo not drawn) -18.8%, C=CCNS(=O)(=O)CC12CCC(CC1=O)C2(C)C (stereo not drawn) 4.8%, O=C(NC1(C(F)(F)F)Oc2ccccc2O1)N1CCCC1 -7.5%, CCOC(=O)Cc1csc(NC(=O)NC2(C(F)(F)F)Oc3ccc(Cl)cc3O2)n1 (stereo not drawn) 30.3%, O=C(Nc1cc(N2CCOCC2)ncn1)Nc1cccc2ccccc12 14.5%, O=C(Nc1cc(N2CCOCC2)ncn1)c1ccccc1 1.3%, CC(=O)OC(C)(C)C#CCN1CCCC1 24.5%, CC(=O)N1CCN(C(=S)c2ccc([N+](=O)[O-])cc2)CC1 12.8%, Cc1[nH]c2ccccc2c1/C=N/n1cnnc1 7.5%, Cc1[nH]c2ccccc2c1C(=O)/C=C/c1ccccc1 10.6%, Cc1nn(CC(O)Cn2cnc3c2c(=O)n(C)c(=O)n3C)c(C)c1Br (stereo not drawn) -1.6%, CCOc1cccc(-c2nc(C(N)=O)c3[nH]c(=O)n(-c4cccc(Cl)c4)c3n2)c1O -27.5%, COc1cccc(OCCNc2cc(N3CCCCC3)ccc2[N+](=O)[O-])c1 -2.3%, COc1ccc(OCCNc2cc(Cl)ccc2[N+](=O)[O-])cc1 4.1%, CCC(=O)NCCc1nc2cc(NC(=O)c3ccccc3OC)ccc2n1C -60.5%, CCOC(=O)c1c(C)n(CC(COC(C)=O)OC(C)=O)c2ccc(OC(C)=O)cc12 (stereo not drawn) -45.7%, CCCCN(CCCC)S(=O)(=O)c1ccc(C(=O)Nc2nnc(CSC)o2)cc1 -15.3%, c1ccc([C@H]2CC3C[C@@H](c4ccccc4)N2O3)cc1 -8.8%, O=C(NC1CCCCCC1)c1nc2ncccn2n1 2.9%, COc1cc(/C=N/N(C)c2ccccc2)cc(Cl)c1O 5.2%, CCOc1cc(/C=C2\CCC/C(=C\c3cc(Cl)c(O)c(OCC)c3)C2=O)cc(Cl)c1O 26.7%, N#CC(/C(=N/S(=O)(=O)c1cccs1)c1ccccc1)c1nc2ccccc2[nH]1 (stereo not drawn) -67.4%, O=C(Nc1ccc(Br)cc1)c1cnccn1 -8.2%, Cc1nc2c(cc(Oc3ccc(S(=O)(=O)N4CCOCC4)cn3)c3ccsc32)s1 -48.6%, CN(C)C(C(=O)NC1CCCCC1)c1ccc(Cl)cc1 (stereo not drawn) -18%, O=C(Nc1ccc2c(c1)OCCO2)C1c2ccccc2C(=O)N2CCc3ccccc3C12 (stereo not drawn) 14.8%, Clc1cccc(Cl)c1/C=C/c1nc2ccccc2[nH]1 14.1%, Clc1ccc(/C=C/c2nc3ccccc3[nH]2)cc1 4.3%, Clc1nc(-c2n[nH]nc2Cl)n[nH]1 14.3%, Nc1nnc(-c2cc3ccccc3oc2=O)s1 3.8%, CNc1nnc(-c2cc3cc(Cl)ccc3oc2=O)s1 -24.2%, CC1(C)Cc2c(sc3nc4n(c(=N)c23)CCC4)CO1 -9.9%, CC1(C)Cc2c(sc3nc4n(c(=O)c23)CCC4)CO1 -3.1%, CCCN1C(=O)NC2(O)C(=O)c3ccccc3C12O (stereo not drawn) 0.4%, C=CCOC(=O)C1=C(C)NC2(O)c3ccccc3C(=O)C12O (stereo not drawn) 10.9%, CCSc1nc2c(c(=O)n1CC)SC(C)C2 (stereo not drawn) -16%, Cn1c(=O)c2c(nc(NCCNC(=O)c3ccco3)n2Cc2ccc(Cl)cc2Cl)n(C)c1=O 6.4%, CN1/C(=C/C=N/n2cnnc2)C(C)(C)c2ccccc21 16.4%, CN1/C(=C\C(=O)c2ccco2)C(C)(C)c2ccccc21 3.8%, C=CCn1c(Cc2csc(N)n2)nnc1SCC(=O)Nc1ccccc1C(F)(F)F 21.5%, CC(=O)c1cc2c(C)cc(=O)oc2cc1O 15.2%, CC(=O)Oc1ccc2c(C)cc(=O)oc2c1 24.6%, CCOC(=O)C(C)n1cnc2c(cnn2-c2ccc(Cl)cc2)c1=O (stereo not drawn) 1.3%, CCc1nnc(NC(=O)c2ccc(S(=O)(=O)N3CCCCCC3)cc2)s1 -15.9%, COc1ccc(C(c2nnnn2C2CCCC2)N2CCC(C(N)=O)CC2)c(OC)c1 (stereo not drawn) -65.7%, Cc1cc([N+](=O)[O-])ccc1NCc1ccccc1 47.4%, COc1ccc(CNc2cc([N+](=O)[O-])ccc2OC)cc1 31.1%, Cc1cc(-c2nc3ncccc3o2)ccc1NC(=O)CC(C)C -19.3%, CSc1cccc(NC(=O)Nc2ccccc2)c1 2.1%, CSc1cccc(NC(=O)/C=C/c2ccc(Cl)cc2)c1 20.8%, CCS(=O)(=O)n1nc(-c2ccc(C)cc2)nc1N 13.8%, CCN1C(=O)C(O)(CC(=O)/C=C/C=C/c2ccccc2)c2ccccc21 (stereo not drawn) -9.7%, CCCN1C(=O)/C(=C/C=C2\N(CC)c3ccccc3C2(C)C)SC1=S 22.7%, Cn1c(=O)oc2cc(S(=O)(=O)N3CCC(C(=O)N4CCc5ccccc5C4)CC3)ccc21 12.8%, Cc1ccc(NC(=S)NCCC(c2ccccc2)c2ccccc2)c(C)c1 -44%, O=C1CC(SCCc2nc3ccccc3[nH]2)C(=O)N1c1ccc(Cl)cc1 (stereo not drawn) -15.3%, COc1ccc(C2=C(C=Nc3c(C)n(C)n(-c4ccccc4)c3=O)C(c3ccccc3C)c3ccccc3O2)cc1OC (stereo not drawn) -61%, Cc1ccc(NC(=O)CCn2cccc2)cc1C 5.5%, O=c1oc2ccccc2n1CSc1nc2ccccc2s1 46.4%, O=C(CSc1nc2ccccc2s1)N1c2ccccc2Sc2ccc(Cl)cc21 9.1%, CCOc1ccc(C(CCc2ccccc2)NC(=O)c2ccccc2OC)cc1OCC (stereo not drawn) -15.5%, CS(=O)(=O)N1CCN(c2nc3ccccc3s2)CC1 2.4%, COc1ccc(NC(=O)/C(C#N)=C/c2ccc(Br)o2)cc1 -0.4%, COc1cc(/C=C(\C#N)C(=O)Nc2ccc(SC(F)F)cc2)cc(OC)c1OC -62%, CCc1ccc(/C(C)=N\Nc2ccc([N+](=O)[O-])cc2)cc1 26.2%, C/C(=N\Nc1nc(N)cc(Cl)n1)c1cccc([N+](=O)[O-])c1 -13.2%, COCCNC(=O)C(c1cccc(OC)c1)N(C(=O)Cn1nnc2ccccc21)c1cccnc1 (stereo not drawn) -24%, CCOc1ccccc1C(=O)Nc1ccc(S(=O)(=O)N2CCOCC2)cc1 -60.6%, CCOc1ccc(Cl)cc1/C=N/O 10.1%, O/N=C/c1cc(Cl)ccc1OCc1ccccc1Cl 0%, COc1cccc(C(=O)NCCC2=CCCCC2)c1 8.1%, COc1cc(/C=N/NC(N)=S)ccc1OCC(=O)Nc1ccc(C)c(C)c1 4.4%, CN1c2ccccc2C(C)(C)C12C=Cc1cc(O)ccc1O2 (stereo not drawn) 27.8%, CN1c2ccccc2C(C)(C)C12C=Nc1c(ccc3ccccc13)O2 (stereo not drawn) 0.3%, CC1=NN(C(=O)Cc2ccc([N+](=O)[O-])cc2)C(O)(c2ccccc2)C1 (stereo not drawn) -32.3%, CCOc1ccc(-c2nnc3sc(COc4ccccc4)nn23)cc1 8.3%, CCOc1ccc(-c2nnc3sc(COc4ccc(C)cc4)nn23)cc1 -25.7%, CCN(CC)S(=O)(=O)c1cc([N+](=O)[O-])ccc1NNC(=O)Nc1ccc(Cl)c(Cl)c1 -23.2%, Cc1cc(-c2nnc(SCC(=O)N3C(C)CCCC3C)o2)no1 (stereo not drawn) 0.5%, CCOC(=O)C1=C(O)/C(=C\c2ccc(OC)c(OC)c2)N=C1C -24.6%, CCOC(=O)C1=C(O)/C(=C/c2cc(OC)c(OC)c(OC)c2)N=C1C -30.7%, Cc1nn(-c2ccccc2)c(C)c1CCC(=O)O -21.2%, Cc1cc2cc(CN(CCCO)S(=O)(=O)c3cccc4nsnc34)c(=O)[nH]c2cc1C -57.9%
